# Source: PubChem BioAssay (NCATS)
# Records with an inconclusive call do not appear. A call without a number means that no potency is given here. The source made the active and inactive calls. Calls follow the shape of the dose curve; as a rule, active = well fitted inhibition curve with a large enough effect; inconclusive = small, poorly fitted or top-dose-only effect; inactive = flat fitted curve, though single readings scatter.
# Key:
# Assay in all cases: qHTS profiling for inhibitors of Plasmodium falciparum proliferation (AID 504749); also: nearly all actives have a fitted effect of over 60% in size
# Details in all cases: P. falciparum in erythrocytes, SYBR Green DNA, 72 h; series mostly up to 28.7 µM
# [1] = system: CP191
# How it was run: (§1)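 P. falciparum-infected erythrocytes (0.3% parasitemia, 2.5% hematocrit final) were exposed to compounds for 72 h at 37 C in 5% CO2, then lysed with SYBR Green buffer overnight at room temperature; parasite DNA fluorescence was normalized to artemisinin and DMSO controls.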
# [2] = system: CP192
# How it was run: as §1
# [3] = system: CP194
# How it was run: as §1
# [4] = system: CP201
# How it was run: as §1
# [5] = system: CP211
# How it was run: as §1
# [6] = system: CP215
# How it was run: as §1
# [7] = system: CP217
# How it was run: as §1
# [8] = system: CP237
# How it was run: as §1
# [9] = system: CP238
# How it was run: as §1
# [10] = system: CP247
# How it was run: as §1
# [11] = system: CP250
# How it was run: as §1
# [12] = system: CP252
# How it was run: as §1
# [13] = system: CP256
# How it was run: as §1
# [14] = system: CP260
# How it was run: as §1
# [15] = system: CP262
# How it was run: as §1
# [16] = system: CP265
# How it was run: as §1
# [17] = system: CP266
# How it was run: as §1
# [18] = system: CP268
# How it was run: as §1
# [19] = system: CP269
# How it was run: as §1
# [20] = system: CP203
# How it was run: as §1
# Potency is read from the fitted curve at half-maximal effect.
SMILES,Potency [1],Potency [2],Potency [3],Potency [4],Potency [5],Potency [6],Potency [7],Potency [8],Potency [9],Potency [10],Potency [11],Potency [12],Potency [13],Potency [14],Potency [15],Potency [16],Potency [17],Potency [18],Potency [19],Potency [20]
CS(=O)(=O)Nc1ccc([N+](=O)[O-])cc1Oc1ccccc1,inactive,inactive,inactive,inactive,inactive,inactive,inactive,inactive,inactive,inactive,inactive,inactive,inactive,inactive,inactive,inactive,inactive,inactive,inactive,–
CC(C)(C)C(=O)Oc1ccc(S(=O)(=O)Nc2ccccc2C(=O)NCC(=O)O)cc1,inactive,inactive,inactive,inactive,inactive,inactive,inactive,inactive,inactive,inactive,inactive,inactive,inactive,inactive,inactive,inactive,inactive,inactive,inactive,inactive
NCCCCCC(=O)O,inactive,inactive,inactive,inactive,inactive,inactive,inactive,inactive,inactive,inactive,inactive,inactive,inactive,inactive,inactive,inactive,inactive,inactive,inactive,inactive
CN1CCC(=C2c3ccccc3C=Cc3ccccc32)CC1,inactive,inactive,inactive,inactive,inactive,inactive,inactive,inactive,inactive,inactive,inactive,inactive,inactive,inactive,inactive,inactive,inactive,–,–,–
Cc1cn([C@H]2C=C[C@@H](CO)O2)c(=O)[nH]c1=O,inactive,inactive,inactive,inactive,inactive,inactive,inactive,inactive,inactive,inactive,inactive,inactive,inactive,inactive,inactive,inactive,–,inactive,inactive,–
CC(CCc1ccc(O)cc1)NCCc1ccc(O)c(O)c1 (centres undefined),inactive,inactive,inactive,inactive,inactive,inactive,inactive,inactive,inactive,inactive,inactive,inactive,inactive,inactive,inactive,inactive,inactive,inactive,inactive,inactive
CC(C)Cc1ccc(C(C)C(=O)O)cc1 (centres undefined),inactive,inactive,inactive,inactive,inactive,inactive,inactive,inactive,inactive,inactive,inactive,inactive,inactive,inactive,inactive,inactive,inactive,inactive,inactive,–
CCCNCC(O)COc1ccccc1C(=O)CCc1ccccc1 (centres undefined),1.26 µM (active),2.13 µM (active),3.38 µM (active),6.75 µM (active),4.78 µM (active),1.51 µM (active),0.891 µM (active),0.447 µM (active),1 µM (active),1 µM (active),1 µM (active),0.631 µM (active),1 µM (active),0.891 µM (active),4.78 µM (active),0.355 µM (active),10.7 µM (active),4.26 µM (active),3.79 µM (active),1.69 µM (active)
CN(C)c1nc(N(C)C)nc(N(C)C)n1,inactive,inactive,inactive,inactive,inactive,inactive,inactive,inactive,inactive,inactive,inactive,inactive,inactive,inactive,inactive,inactive,inactive,inactive,inactive,inactive
Nc1nnc(-c2cccc(Cl)c2Cl)c(N)n1,inactive,inactive,inactive,inactive,inactive,inactive,inactive,inactive,inactive,inactive,inactive,inactive,inactive,inactive,inactive,inactive,inactive,inactive,inactive,–
Cn1c(=O)c2[nH]cnc2n(C)c1=O,inactive,inactive,inactive,inactive,inactive,inactive,inactive,inactive,inactive,inactive,inactive,inactive,inactive,inactive,inactive,inactive,inactive,inactive,inactive,–
NC12CC3CC(CC(C3)C1)C2,inactive,inactive,inactive,inactive,inactive,inactive,inactive,–,inactive,inactive,inactive,inactive,–,inactive,inactive,inactive,inactive,inactive,inactive,inactive
Clc1ccccc1C(c1ccccc1)(c1ccccc1)n1ccnc1,0.794 µM (active),1.81 µM (active),1.44 µM (active),4.55 µM (active),2.28 µM (active),1.14 µM (active),0.631 µM (active),0.398 µM (active),0.794 µM (active),0.891 µM (active),1.58 µM (active),0.891 µM (active),2 µM (active),1.41 µM (active),1.02 µM (active),0.708 µM (active),–,2.28 µM (active),0.907 µM (active),–
COc1ccc(CCN(C)CCCC(C#N)(c2ccc(OC)c(OC)c2)C(C)C)cc1OC (centres undefined),inactive,inactive,–,inactive,–,–,inactive,–,inactive,inactive,inactive,inactive,inactive,–,inactive,inactive,–,inactive,–,–
CC1(CN2CCC(n3c(=O)[nH]c4ccccc43)CC2)OCc2ccccc2-n2cccc21 (centres undefined),–,inactive,–,–,–,–,–,–,–,–,–,–,–,–,inactive,–,inactive,–,–,–
OCCN1CCN(CCCN2c3ccccc3Sc3ccc(C(F)(F)F)cc32)CC1,7.94 µM (active),–,10.7 µM (active),8.49 µM (active),7.57 µM (active),13.5 µM (active),10 µM (active),12.6 µM (active),8.91 µM (active),11.2 µM (active),12.6 µM (active),10 µM (active),3.16 µM (active),7.94 µM (active),5.36 µM (active),11.2 µM (active),–,13.5 µM (active),6.01 µM (active),–
CC(C)NCC(O)COc1ccc(CCOCC2CC2)cc1 (centres undefined),–,inactive,inactive,inactive,inactive,inactive,inactive,inactive,inactive,inactive,inactive,inactive,inactive,–,inactive,–,inactive,inactive,–,–
O=c1c(O)c(-c2ccc(O)c(O)c2)oc2cc(O)cc(O)c12,–,–,–,–,–,13.5 µM (active),–,–,–,7.08 µM (active),–,–,–,–,–,–,inactive,–,–,–

SMILES,Potency [1],Potency [2],Potency [3],Potency [4],Potency [5],Potency [6],Potency [7],Potency [8],Potency [9],Potency [10],Potency [11],Potency [12],Potency [13],Potency [14],Potency [15],Potency [16],Potency [17],Potency [18],Potency [19],Potency [20]
O=C(c1ccc(F)cc1)C1CCN(CCn2c(=O)[nH]c3ccccc3c2=O)CC1,–,inactive,inactive,inactive,inactive,–,inactive,inactive,inactive,–,–,inactive,inactive,inactive,inactive,inactive,inactive,–,inactive,inactive
CN(C)CCC=C1c2ccccc2C=Cc2ccccc21,–,inactive,–,–,inactive,–,inactive,inactive,–,inactive,inactive,inactive,–,inactive,inactive,inactive,inactive,–,–,–
CN(C)CCOC(c1ccccc1)c1ccccc1,inactive,inactive,–,inactive,–,inactive,inactive,–,–,inactive,inactive,–,–,5.62 µM (active),inactive,–,inactive,–,inactive,–
O=C(c1ccc(OCCN2CCCCC2)cc1)c1c(-c2ccc(O)cc2)sc2cc(O)ccc12,5.01 µM (active),–,–,9.53 µM (active),–,19 µM (active),–,3.55 µM (active),–,7.08 µM (active),–,–,–,3.16 µM (active),inactive,–,–,10.7 µM (active),–,–
Clc1ccc2c(c1)C(N1CCNCC1)=Nc1ccccc1O2,–,inactive,–,inactive,inactive,–,–,7.08 µM (active),–,–,inactive,–,–,–,inactive,–,inactive,inactive,inactive,–
CC(C)C(=O)Nc1ccc([N+](=O)[O-])c(C(F)(F)F)c1,inactive,inactive,inactive,inactive,inactive,inactive,inactive,inactive,inactive,–,inactive,inactive,inactive,inactive,inactive,inactive,inactive,inactive,inactive,–
CN(Cc1cnc2nc(N)nc(N)c2n1)c1ccc(C(=O)N[C@@H](CCC(=O)O)C(=O)O)cc1,–,inactive,inactive,inactive,inactive,inactive,–,0.1 µM (active),–,–,0.178 µM (active),inactive,–,0.158 µM (active),inactive,–,inactive,inactive,inactive,–
CN(C)CCCN1c2ccccc2CCc2ccc(Cl)cc21,–,–,–,inactive,inactive,–,–,–,inactive,inactive,inactive,inactive,–,–,–,inactive,–,inactive,–,–
CN(C)C(=N)N=C(N)N,inactive,–,–,inactive,–,–,inactive,inactive,inactive,inactive,inactive,inactive,inactive,inactive,–,inactive,inactive,–,–,–
CC[C@@]1(O)C(=O)OCc2c1cc1n(c2=O)Cc2cc3c(CN(C)C)c(O)ccc3nc2-1,8.91 µM (active),–,4.78 µM (active),–,6.01 µM (active),6.01 µM (active),–,8.91 µM (active),–,–,4.47 µM (active),–,–,6.31 µM (active),–,6.31 µM (active),inactive,–,–,–
Cc1ccc(-c2cc(C(F)(F)F)nn2-c2ccc(S(N)(=O)=O)cc2)cc1,–,–,–,–,–,13.5 µM (active),–,–,inactive,–,–,–,–,–,–,–,–,–,–,–
COc1ccccc1OCCNCC(O)COc1cccc2[nH]c3ccccc3c12 (centres undefined),–,inactive,–,inactive,inactive,–,–,12.6 µM (active),–,–,–,–,11.2 µM (active),–,–,8.91 µM (active),inactive,–,–,–
O=C(Nc1ccc([N+](=O)[O-])cc1Cl)c1cc(Cl)ccc1O,0.891 µM (active),–,–,–,–,0.536 µM (active),–,1.12 µM (active),inactive,–,–,–,–,2.82 µM (active),–,–,–,1.9 µM (active),1.2 µM (active),–
O=C1c2c(O)ccc(O)c2C(=O)c2c(NCCNCCO)ccc(NCCNCCO)c21,3.55 µM (active),–,6.42 µM (active),6.42 µM (active),6.42 µM (active),6.42 µM (active),3.55 µM (active),1.26 µM (active),3.16 µM (active),3.16 µM (active),3.16 µM (active),3.16 µM (active),–,1 µM (active),–,–,5.1 µM (active),7.21 µM (active),7.21 µM (active),–
CNCCCC12CCC(c3ccccc31)c1ccccc12,–,inactive,–,inactive,–,inactive,inactive,–,inactive,inactive,inactive,inactive,inactive,–,inactive,–,inactive,inactive,–,–
CC(=O)OCC(CCn1cnc2cnc(N)nc21)COC(C)=O,inactive,inactive,inactive,inactive,inactive,inactive,inactive,inactive,inactive,inactive,inactive,inactive,inactive,inactive,inactive,inactive,–,inactive,inactive,–
Cc1cc(C(C)(C)C)cc(C)c1CC1=NCCN1,inactive,–,inactive,inactive,inactive,inactive,inactive,3.98 µM (active),inactive,inactive,inactive,inactive,inactive,inactive,inactive,inactive,inactive,–,inactive,–
